SMILES strings stand for the structures. Compounds without any hit were thinned out: in the full panel of roughly 79,000, 15% have a hit. A number with no mark means an inactive call. Active and inactive are the calls of the source. Cut-off read from the data, not from the text of the source: active = growth inhibition above about 70%; inactive = the rest.

Assay [1] is described as follows: NCI Yeast Anticancer Drug Screen. Data for the rad50 strain (AID 155).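 Note: 0% = growth of vehicle-only cultures of the same strain.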 The settings on record: S. cerevisiae rad50 strain growth inhibition, hits give high values. In short, it runs like this: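 A DNA repair-deficient yeast mutant serves as the test organism; compound-induced growth inhibition is calculated against vehicle-treated cells.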
The nature of assay [2]: NCI Yeast Anticancer Drug Screen. Data for the mec2-1 strain (AID 157). The note with it: S. cerevisiae mec2-1 strain, hits give high values. In short, it runs like this: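 Growth inhibition is read against vehicle-treated controls after compound exposure of the mec2-1 yeast strain, which is defective in DNA damage repair or cell cycle control.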
Assay [3] can be described thus: NCI Yeast Anticancer Drug Screen. Data for the sgs1 mgt1 strain (AID 161).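 Note: 0% = growth of cultures given vehicle only.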 The note with it: S. cerevisiae sgs1 mgt1 strain, hits give high values. In short, it runs like this: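 This yeast growth screen uses a strain with defined DNA-repair lesions; compound-treated growth is compared with vehicle-treated growth.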
Assay [4] in a line: NCI Yeast Anticancer Drug Screen. Data for the cln2 rad14 strain (AID 165).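 Note: 0% = growth equal to vehicle treated cultures.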 The note with it: S. cerevisiae cln2 rad14 strain, hits give high values. The procedure, abridged:
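Growth inhibition, relative to vehicle-treated controls, is the read-out. The test organism is a yeast strain with defined genetic alterations, cln2 rad14.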

Assay [5] is described as follows: NCI Yeast Anticancer Drug Screen. Data for the bub3 strain (AID 167). The settings on record: S. cerevisiae bub3 mutant strain, hits give high values. The procedure, abridged:
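Inhibition values come from growth of compound-treated mutant yeast normalised to vehicle-treated controls.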

The nature of assay [6]: NCI Yeast Anticancer Drug Screen. Data for the mlh1 rad18 strain (AID 175). The settings on record: S. cerevisiae mlh1 rad18 strain growth inhibition, hits give high values. The procedure, abridged: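 Cells of a genetically altered yeast strain, deficient in DNA damage repair, were treated with compound. Their growth was then compared with that of vehicle-treated cultures to give inhibition.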

The mark [7] stands for this setting: at 5.0 µM (retest, dose inferred, filed as 0.5).
Setting [8] is: at 50.0 µM (retest, dose inferred, filed as 5.0).

As for `C[N+]1(C)C/C(=C\C=C\c2ccccc2)C(=O)/C(=C/C=C/c2ccccc2)C1`, the growth inhibition in assay [1] (setting [7]) is 17%; in assay [1] (setting [8]) it was 17%; in assay [1] (at 50.0 µM), 93.2% (active); in assay [2] (setting [7]), 9%; in assay [2] (setting [8]), 9%; in assay [2] (at 50.0 µM), 92.1% (active). The growth inhibition in assay [3] (setting [7]) is 17%; in assay [3] (setting [8]), 17%; in assay [3] (at 50.0 µM), 92.6% (active); in assay [4] (setting [7]), 0%; in assay [4] (setting [8]), 0%; in assay [4] (at 50.0 µM), 91.5% (active). In addition, the growth inhibition in assay [5] (setting [7]) was -2%; in assay [5] (setting [8]) it was -2%; in assay [5] (at 50.0 µM), 93.9% (active); in assay [6] (setting [7]), 9%; in assay [6] (setting [8]), 9%; in assay [6] (at 50.0 µM), 92.5% (active).

On to `C[n+]1c(/C=C/c2ccc(Cl)cc2)sc2ccccc21`, for which the growth inhibition is -4% in assay [1] (setting [7]); 36% in assay [1] (setting [8]); 60.5% in assay [1] (at 50.0 µM); -6% in assay [2] (setting [7]); 51% in assay [2] (setting [8]); 51.9% in assay [2] (at 50.0 µM). In addition, the growth inhibition in assay [3] (setting [7]) is -11%; in assay [3] (setting [8]) it was 36%; in assay [3] (at 50.0 µM), 73% (active); in assay [4] (setting [7]), 1%; in assay [4] (setting [8]), 28%; in assay [4] (at 50.0 µM), 75.2% (active). In addition, the growth inhibition in assay [5] (setting [7]) is -12%; in assay [5] (setting [8]) it was 34%; in assay [5] (at 50.0 µM), 29.6%; in assay [6] (setting [7]) it was 11%; in assay [6] (setting [8]), 50%; in assay [6] (at 50.0 µM) it was 78.8% (active).

Regarding `CCOC(=O)c1c(N)c(=O)n2c3c(cccc13)CC2`, the growth inhibition in assay [1] (setting [7]) is 0%; in assay [1] (setting [8]) it was 92% (active); in assay [1] (at 50.0 µM) it was 96.9% (active); in assay [2] (setting [7]), -2%; in assay [2] (setting [8]) it was 98% (active); in assay [2] (at 50.0 µM), 97.5% (active). Moreover, the growth inhibition in assay [3] (setting [7]) was 0%; in assay [3] (setting [8]), 99% (active); in assay [3] (at 50.0 µM), 97.7% (active); in assay [4] (setting [7]), 7%; in assay [4] (setting [8]), 59%; in assay [4] (at 50.0 µM), 98.7% (active). In addition, the growth inhibition in assay [5] (setting [7]) is -1%; in assay [5] (setting [8]), 79% (active); in assay [5] (at 50.0 µM), 96.8% (active); in assay [6] (setting [7]), 21%; in assay [6] (setting [8]), 98% (active); in assay [6] (at 50.0 µM), 98.6% (active).

In the case of `O=C(O)/C(=C/c1ccccc1)c1ccccc1.[Ag]`, the growth inhibition in assay [1] (setting [7]) was 99% (active); in assay [1] (setting [8]) it was 99% (active); in assay [1] (at 50.0 µM), 99.4% (active); in assay [2] (setting [7]), 100% (active); in assay [2] (setting [8]), 99% (active); in assay [2] (at 50.0 µM), 94.5% (active). Also, the growth inhibition is 100% (active) in assay [3] (setting [7]); 100% (active) in assay [3] (setting [8]); 99.3% (active) in assay [3] (at 50.0 µM); -14% in assay [4] (setting [7]); 99% (active) in assay [4] (setting [8]); 78.8% (active) in assay [4] (at 50.0 µM). The growth inhibition in assay [5] (setting [7]) was 100% (active); in assay [5] (setting [8]) it was 98% (active); in assay [5] (at 50.0 µM), 93.7% (active); in assay [6] (setting [7]) it was 99% (active); in assay [6] (setting [8]), 99% (active); in assay [6] (at 50.0 µM), 99.4% (active).

Regarding `O=S(NCc1ccccc1)c1ccccc1` (stereo not given), the growth inhibition in assay [1] (setting [7]) was -2%; in assay [1] (setting [8]) it was 13%; in assay [1] (at 50.0 µM) it was 25.6%; in assay [2] (setting [7]) it was 0%; in assay [2] (setting [8]), 8%; in assay [2] (at 50.0 µM) it was 28.7%. For the same compound, the growth inhibition in assay [3] (setting [7]) was -2%; in assay [3] (setting [8]) it was -1%; in assay [3] (at 50.0 µM), 43.3%; in assay [4] (setting [7]) it was -3%; in assay [4] (setting [8]), 4%; in assay [4] (at 50.0 µM), 39.4%. For the same compound, the growth inhibition in assay [5] (setting [7]) was 0%; in assay [5] (setting [8]) it was 10%; in assay [5] (at 50.0 µM), 36.3%; in assay [6] (setting [7]), -1%; in assay [6] (setting [8]), 15%; in assay [6] (at 50.0 µM), 75.7% (active).

The values above are taken from PubChem BioAssay (NCI).
